# About 410 targets per protein were measured; listed, in parts, are those with the strongest signals and a random draw of the rest.
# Assays:
# Experiment in all cases: glycan array binding signal (z-score within array); higher = stronger binding
# Settings in all cases: glycan notation: IUPAC condensed, linker removed
# [1] = target: Fuc(a1-2)Gal(b1-3)GalNAc(a1-3)[Fuc(a1-2)]Gal(b1-4)Glc
# Method in brief: (§1)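 The binding signal is a Z-score computed within each array and averaged over linkers. Arrays of the same protein sequence at different concentrations or buffers were also averaged together. Data originate from 3228 arrays in the Consortium for Functional Glycomics database, kept only where the protein sequence was available.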
# [2] = target: Fuc(a1-2)Gal(b1-3)GalNAc(b1-3)Gal
# Method in brief: as §1
# [3] = target: Fuc(a1-2)Gal(b1-4)[Fuc(a1-3)]GlcNAc(b1-3)GalNAc
# Method in brief: as §1
# [4] = target: Fuc(a1-2)[Gal(a1-3)]Gal(b1-3)GlcNAc
# Method in brief: as §1
# [5] = target: Fuc(a1-2)[Gal(a1-3)]Gal(b1-4)GlcNAc(b1-2)Man
# Method in brief: as §1
# [6] = target: Fuc(a1-2)[GalNAc(a1-3)]Gal(b1-3)GlcNAc(b1-6)GalNAc
# Method in brief: as §1
# [7] = target: Fuc(a1-3)[Gal(b1-4)]GlcNAc
# Method in brief: as §1
# [8] = target: Fuc(a1-3)[GalNAc(b1-4)]GlcNAc
# Method in brief: as §1
# [9] = target: Gal(b1-3)GlcNAc(b1-3)Gal(b1-4)GlcNAc(b1-2)Man(a1-3)[Gal(b1-3)GlcNAc(b1-3)Gal(b1-4)GlcNAc(b1-2)Man(a1-6)]Man(b1-4)GlcNAc(b1-4)GlcNAc
# Method in brief: as §1
# [10] = target: Gal(b1-4)GlcNAc
# Method in brief: as §1
# [11] = target: Gal(b1-4)GlcNAc(b1-2)Man(a1-3)[Gal(b1-4)GlcNAc(b1-2)Man(a1-6)]Man(b1-4)GlcNAc(b1-4)[Fuc(a1-6)]GlcNAc
# Method in brief: as §1
# [12] = target: Gal(b1-4)GlcNAc(b1-2)[Gal(b1-4)GlcNAc(b1-6)]Man(a1-6)[Gal(b1-4)GlcNAc(b1-2)Man(a1-3)]Man(b1-4)GlcNAc(b1-4)[Fuc(a1-6)]GlcNAc
# Method in brief: as §1
# [13] = target: Gal(b1-4)GlcNAc(b1-3)Gal(b1-4)GlcNAc(b1-2)[Gal(b1-4)GlcNAc(b1-3)Gal(b1-4)GlcNAc(b1-6)]Man(a1-6)[Gal(b1-4)GlcNAc(b1-3)Gal(b1-4)GlcNAc(b1-2)Man(a1-3)]Man(b1-4)GlcNAc(b1-4)GlcNAc
# Method in brief: as §1
# [14] = target: Gal(b1-4)GlcNAc(b1-3)Gal(b1-4)GlcNAc(b1-3)Gal(b1-4)GlcNAc(b1-3)Gal(b1-4)GlcNAc(b1-3)Gal(b1-4)GlcNAc(b1-2)Man(a1-3)[Gal(b1-4)GlcNAc(b1-3)Gal(b1-4)GlcNAc(b1-3)Gal(b1-4)GlcNAc(b1-3)Gal(b1-4)GlcNAc(b1-3)Gal(b1-4)GlcNAc(b1-2)Man(a1-6)]Man(b1-4)GlcNAc(b1-4)GlcNAc
# Method in brief: as §1
# [15] = target: Gal(b1-4)GlcNAc(b1-3)Gal(b1-4)GlcNAc(b1-3)Gal(b1-4)GlcNAc(b1-3)Gal(b1-4)GlcNAc(b1-3)Gal(b1-4)GlcNAc(b1-2)[Gal(b1-4)GlcNAc(b1-3)Gal(b1-4)GlcNAc(b1-3)Gal(b1-4)GlcNAc(b1-3)Gal(b1-4)GlcNAc(b1-3)Gal(b1-4)GlcNAc(b1-6)]Man(a1-6)[Gal(b1-4)GlcNAc(b1-3)Gal(b1-4)GlcNAc(b1-3)Gal(b1-4)GlcNAc(b1-3)Gal(b1-4)GlcNAc(b1-3)Gal(b1-4)GlcNAc(b1-2)Man(a1-3)]Man(b1-4)GlcNAc(b1-4)[Fuc(a1-6)]GlcNAc
# Method in brief: as §1
# [16] = target: Gal3S(b1-3)[Fuc(a1-4)]GlcNAc
# Method in brief: as §1
# [17] = target: Gal6S(b1-4)Glc6S
# Method in brief: as §1
# [18] = target: GalNAc(b1-3)Gal(a1-4)Gal(b1-4)GlcNAc
# Method in brief: as §1
# [19] = target: Glc(a1-4)Glc(a1-4)Glc(a1-4)Glc
# Method in brief: as §1
# [20] = target: GlcNAc(a1-4)Gal(b1-4)GlcNAc
# Method in brief: as §1
# [21] = target: GlcNAc(b1-2)[GlcNAc(b1-6)]Man(a1-6)[GlcNAc(b1-2)Man(a1-3)]Man(b1-4)GlcNAc(b1-4)[Fuc(a1-6)]GlcNAc
# Method in brief: as §1
# [22] = target: GlcNAc(b1-3)Gal(b1-4)GlcNAc(b1-3)Gal(b1-4)GlcNAc(b1-2)Man(a1-3)[GlcNAc(b1-3)Gal(b1-4)GlcNAc(b1-3)Gal(b1-4)GlcNAc(b1-2)Man(a1-6)]Man(b1-4)GlcNAc(b1-4)GlcNAc
# Method in brief: as §1
# [23] = target: GlcNAc(b1-3)Gal(b1-4)GlcNAc(b1-3)Gal(b1-4)GlcNAc(b1-2)Man(a1-3)[GlcNAc(b1-3)Gal(b1-4)GlcNAc(b1-3)Gal(b1-4)GlcNAc(b1-2)Man(a1-6)]Man(b1-4)GlcNAc(b1-4)[Fuc(a1-6)]GlcNAc
# Method in brief: as §1
# [24] = target: GlcNAc(b1-3)Gal(b1-4)GlcNAc(b1-3)Gal(b1-4)GlcNAc(b1-3)Gal(b1-4)GlcNAc(b1-2)Man(a1-3)[GlcNAc(b1-3)Gal(b1-4)GlcNAc(b1-3)Gal(b1-4)GlcNAc(b1-3)Gal(b1-4)GlcNAc(b1-2)Man(a1-6)]Man(b1-4)GlcNAc(b1-4)[Fuc(a1-6)]GlcNAc
# Method in brief: as §1
# [25] = target: GlcNAc(b1-4)GlcNAc(b1-4)GlcNAc(b1-4)GlcNAc(b1-4)GlcNAc(b1-4)GlcNAc
# Method in brief: as §1
# [26] = target: GlcNAc(b1-6)GalNAc
# Method in brief: as §1
# [27] = target: Man(a1-2)Man(a1-6)[Man(a1-3)]Man(a1-6)[Man(a1-2)Man(a1-2)Man(a1-3)]Man(b1-4)GlcNAc(b1-4)GlcNAc
# Method in brief: as §1
# [28] = target: Neu5Ac(a2-3)Gal(b1-3)GalNAc(b1-4)[Neu5Ac(a2-8)Neu5Ac(a2-3)]Gal(b1-4)Glc
# Method in brief: as §1
# [29] = target: Neu5Ac(a2-3)Gal(b1-3)GlcNAc
# Method in brief: as §1
# [30] = target: Neu5Ac(a2-3)Gal(b1-3)[GlcNAc(b1-6)]GalNAc
# Method in brief: as §1
# [31] = target: Neu5Ac(a2-3)Gal(b1-3)[Neu5Ac(a2-6)]GlcNAc(b1-3)[Fuc(a1-3)[Gal(b1-4)]GlcNAc(b1-6)]Gal(b1-4)Glc
# Method in brief: as §1
# [32] = target: Neu5Ac(a2-3)Gal(b1-3)]Neu5Ac(a2-3)Gal(b1-4)]GlcNAc
# Method in brief: as §1
# [33] = target: Neu5Ac(a2-3)Gal(b1-4)GlcNAc(b1-3)Gal(b1-4)GlcNAc(b1-3)Gal(b1-4)GlcNAc
# Method in brief: as §1
# [34] = target: Neu5Ac(a2-3)Gal(b1-4)[Fuc(a1-3)]GlcNAc(b1-3)GalNAc
# Method in brief: as §1
# [35] = target: Neu5Ac(a2-3)[Neu5Ac(a2-6)]GalNAc
# Method in brief: as §1
# [36] = target: Neu5Ac(a2-6)Gal(b1-4)GlcNAc(b1-2)[Neu5Ac(a2-6)Gal(b1-4)GlcNAc(b1-4)]Man(a1-3)[GlcNAc(b1-4)][Neu5Ac(a2-6)Gal(b1-4)GlcNAc(b1-2)[Neu5Ac(a2-6)Gal(b1-4)GlcNAc(b1-6)]Man(a1-6)]Man(b1-4)GlcNAc(b1-4)GlcNAc
# Method in brief: as §1
# [37] = target: Neu5Ac(a2-6)Gal(b1-4)GlcNAc(b1-2)[Neu5Ac(a2-6)Gal(b1-4)GlcNAc(b1-4)]Man(a1-3)[GlcNAc(b1-4)][Neu5Ac(a2-6)Gal(b1-4)GlcNAc(b1-4)Man(a1-6)]Man(b1-4)GlcNAc(b1-4)GlcNAc
# Method in brief: as §1
# [38] = target: Neu5Ac(a2-6)Gal(b1-4)GlcNAc(b1-3)Gal(b1-4)GlcNAc(b1-3)GalNAc
# Method in brief: as §1
# [39] = target: Neu5Ac(a2-6)Gal(b1-4)GlcNAc(b1-3)Gal(b1-4)[Fuc(a1-3)]GlcNAc(b1-3)Gal(b1-4)[Fuc(a1-3)]GlcNAc
# Method in brief: as §1
# [40] = target: Neu5Ac(a2-6)GalNAc(b1-4)GlcNAc6S
# Method in brief: as §1
# [41] = target: Neu5Ac(a2-8)Neu5Ac(a2-3)[Gal(b1-3)GalNAc(b1-4)]Gal(b1-4)Glc
# Method in brief: as §1
# [42] = target: Neu5Gc(a2-3)Gal(b1-4)GlcNAc
# Method in brief: as §1
# [43] = target: Neu5Gc(a2-3)Gal(b1-4)GlcNAc(b1-3)Gal(b1-4)GlcNAc(b1-2)Man(a1-3)[Neu5Gc(a2-3)Gal(b1-4)GlcNAc(b1-3)Gal(b1-4)GlcNAc(b1-2)Man(a1-6)]Man(b1-4)GlcNAc(b1-4)GlcNAc
# Method in brief: as §1
# [44] = target: Neu5Gc(a2-6)GalNAc
# Method in brief: as §1
# [45] = target: Neu5Gc(a2-8)Neu5Gc(a2-3)Gal(b1-4)GlcNAc(b1-3)Gal(b1-4)GlcNAc
# Method in brief: as §1
binder,measurement,setting,value
CTAEGIKKFEGDGYELFKDNFPAGEKFDNDDTNDQFYTVIF [MUB40 (Lactobacillus reuteri)],glycan array binding signal (z-score),[1],-0.41
same,glycan array binding signal (z-score),[2],-0.251
same,glycan array binding signal (z-score),[3],3.56
same,glycan array binding signal (z-score),[4],-0.002
same,glycan array binding signal (z-score),[5],2.44
same,glycan array binding signal (z-score),[6],-0.425
same,glycan array binding signal (z-score),[7],0.464
same,glycan array binding signal (z-score),[8],-0.365
same,glycan array binding signal (z-score),[9],4.29
same,glycan array binding signal (z-score),[10],-0.134
same,glycan array binding signal (z-score),[11],-0.425
same,glycan array binding signal (z-score),[12],0.328
same,glycan array binding signal (z-score),[13],-0.339
same,glycan array binding signal (z-score),[14],3.44
same,glycan array binding signal (z-score),[15],2.67
same,glycan array binding signal (z-score),[16],0.295
same,glycan array binding signal (z-score),[17],-0.817
same,glycan array binding signal (z-score),[18],-0.189
same,glycan array binding signal (z-score),[19],-0.331
same,glycan array binding signal (z-score),[20],-0.247
same,glycan array binding signal (z-score),[21],0.341
same,glycan array binding signal (z-score),[22],1.03
same,glycan array binding signal (z-score),[23],2.39
same,glycan array binding signal (z-score),[24],4.26
same,glycan array binding signal (z-score),[25],-0.138
same,glycan array binding signal (z-score),[26],-0.355
same,glycan array binding signal (z-score),[27],-0.33
same,glycan array binding signal (z-score),[28],1.18
same,glycan array binding signal (z-score),[29],-0.358
same,glycan array binding signal (z-score),[30],1.11
same,glycan array binding signal (z-score),[31],-0.114
same,glycan array binding signal (z-score),[32],-0.307
same,glycan array binding signal (z-score),[33],1.72
same,glycan array binding signal (z-score),[34],0.351
same,glycan array binding signal (z-score),[35],1.33
same,glycan array binding signal (z-score),[36],0.5
same,glycan array binding signal (z-score),[37],-0.219
same,glycan array binding signal (z-score),[38],3.03
same,glycan array binding signal (z-score),[39],1.24
same,glycan array binding signal (z-score),[40],2.71
same,glycan array binding signal (z-score),[41],-0.27
same,glycan array binding signal (z-score),[42],2.42
same,glycan array binding signal (z-score),[43],2.75
same,glycan array binding signal (z-score),[44],0.011
same,glycan array binding signal (z-score),[45],2.42

# — the supplement of paper PMC8728848
